Of roughly 7,900 targets only a part is listed; those with a hit were picked by preference. About 0.6% of all pairs of compound and target were hits. Unmarked numbers belong to inactive results.

UniProt O60333, sequence (O60333 whole entry, looked up): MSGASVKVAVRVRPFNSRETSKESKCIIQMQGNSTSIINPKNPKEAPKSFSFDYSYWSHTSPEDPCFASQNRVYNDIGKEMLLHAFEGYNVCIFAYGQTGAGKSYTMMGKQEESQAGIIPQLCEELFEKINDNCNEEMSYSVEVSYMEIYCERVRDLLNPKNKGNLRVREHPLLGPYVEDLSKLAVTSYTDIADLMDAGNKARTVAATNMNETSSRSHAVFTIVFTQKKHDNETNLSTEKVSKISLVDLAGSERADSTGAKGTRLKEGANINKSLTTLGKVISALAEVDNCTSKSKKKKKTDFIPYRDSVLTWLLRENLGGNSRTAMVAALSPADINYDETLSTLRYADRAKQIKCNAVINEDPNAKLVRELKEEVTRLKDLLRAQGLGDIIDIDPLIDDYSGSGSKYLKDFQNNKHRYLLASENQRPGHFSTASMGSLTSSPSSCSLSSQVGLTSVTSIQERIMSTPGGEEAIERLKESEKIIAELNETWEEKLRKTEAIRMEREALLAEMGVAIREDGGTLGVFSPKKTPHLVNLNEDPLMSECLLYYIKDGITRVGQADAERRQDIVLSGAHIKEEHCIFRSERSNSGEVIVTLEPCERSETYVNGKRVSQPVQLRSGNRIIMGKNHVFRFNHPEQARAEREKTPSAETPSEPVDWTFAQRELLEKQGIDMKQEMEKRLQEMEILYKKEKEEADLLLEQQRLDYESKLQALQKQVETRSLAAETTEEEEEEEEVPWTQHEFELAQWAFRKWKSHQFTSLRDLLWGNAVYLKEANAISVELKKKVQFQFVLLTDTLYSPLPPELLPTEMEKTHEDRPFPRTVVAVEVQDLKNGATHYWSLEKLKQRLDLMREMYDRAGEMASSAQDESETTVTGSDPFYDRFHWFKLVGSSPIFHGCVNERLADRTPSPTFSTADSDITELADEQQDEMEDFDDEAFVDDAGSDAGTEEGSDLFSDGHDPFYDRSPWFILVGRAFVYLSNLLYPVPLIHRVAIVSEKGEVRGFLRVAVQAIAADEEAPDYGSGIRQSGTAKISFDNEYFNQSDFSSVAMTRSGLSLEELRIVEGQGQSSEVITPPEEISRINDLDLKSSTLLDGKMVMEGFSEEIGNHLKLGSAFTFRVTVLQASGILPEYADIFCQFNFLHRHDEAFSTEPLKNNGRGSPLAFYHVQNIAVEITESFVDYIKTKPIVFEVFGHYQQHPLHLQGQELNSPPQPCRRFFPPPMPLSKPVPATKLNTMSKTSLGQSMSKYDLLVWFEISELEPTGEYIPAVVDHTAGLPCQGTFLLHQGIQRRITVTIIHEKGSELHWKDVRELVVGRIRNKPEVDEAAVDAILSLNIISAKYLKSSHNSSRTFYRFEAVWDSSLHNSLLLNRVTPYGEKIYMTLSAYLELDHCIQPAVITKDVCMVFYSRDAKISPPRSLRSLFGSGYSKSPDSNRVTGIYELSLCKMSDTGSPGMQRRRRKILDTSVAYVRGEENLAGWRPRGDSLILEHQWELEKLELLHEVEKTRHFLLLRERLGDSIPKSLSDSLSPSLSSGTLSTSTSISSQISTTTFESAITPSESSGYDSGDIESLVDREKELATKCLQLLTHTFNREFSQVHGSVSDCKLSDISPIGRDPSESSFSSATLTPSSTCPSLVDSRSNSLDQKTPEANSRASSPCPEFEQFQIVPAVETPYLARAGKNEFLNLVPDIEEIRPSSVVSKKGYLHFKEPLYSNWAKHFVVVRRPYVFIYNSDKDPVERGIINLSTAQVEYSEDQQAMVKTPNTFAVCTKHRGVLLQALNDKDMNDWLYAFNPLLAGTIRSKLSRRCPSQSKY
UniProt Q92615, sequence (Q92615 whole entry, looked up): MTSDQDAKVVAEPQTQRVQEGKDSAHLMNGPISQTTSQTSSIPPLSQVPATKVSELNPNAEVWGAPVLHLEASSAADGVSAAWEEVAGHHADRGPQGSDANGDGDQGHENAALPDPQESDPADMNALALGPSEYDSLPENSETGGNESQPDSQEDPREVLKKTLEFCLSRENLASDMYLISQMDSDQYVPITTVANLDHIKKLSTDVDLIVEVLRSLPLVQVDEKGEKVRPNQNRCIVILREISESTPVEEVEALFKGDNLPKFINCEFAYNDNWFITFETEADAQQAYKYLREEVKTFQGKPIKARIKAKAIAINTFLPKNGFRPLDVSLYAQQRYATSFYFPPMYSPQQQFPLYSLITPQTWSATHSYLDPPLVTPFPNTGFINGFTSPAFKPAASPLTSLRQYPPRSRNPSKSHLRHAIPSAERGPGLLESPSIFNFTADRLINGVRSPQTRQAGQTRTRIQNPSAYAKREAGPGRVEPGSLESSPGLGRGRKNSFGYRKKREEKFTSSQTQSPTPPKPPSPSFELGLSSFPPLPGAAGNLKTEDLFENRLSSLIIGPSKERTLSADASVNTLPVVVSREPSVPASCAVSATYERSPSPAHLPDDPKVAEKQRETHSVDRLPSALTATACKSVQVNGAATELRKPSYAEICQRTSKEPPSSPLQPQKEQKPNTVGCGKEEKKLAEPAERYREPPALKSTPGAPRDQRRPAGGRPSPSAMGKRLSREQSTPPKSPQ
UniProt Q13257, sequence (Q13257 whole entry, looked up): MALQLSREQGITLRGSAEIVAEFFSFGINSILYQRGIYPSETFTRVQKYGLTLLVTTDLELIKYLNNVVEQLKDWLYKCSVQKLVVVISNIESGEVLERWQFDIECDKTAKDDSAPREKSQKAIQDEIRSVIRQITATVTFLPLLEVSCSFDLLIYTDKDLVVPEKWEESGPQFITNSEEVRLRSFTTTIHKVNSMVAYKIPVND
UniProt Q14693, sequence (Q14693 whole entry, looked up): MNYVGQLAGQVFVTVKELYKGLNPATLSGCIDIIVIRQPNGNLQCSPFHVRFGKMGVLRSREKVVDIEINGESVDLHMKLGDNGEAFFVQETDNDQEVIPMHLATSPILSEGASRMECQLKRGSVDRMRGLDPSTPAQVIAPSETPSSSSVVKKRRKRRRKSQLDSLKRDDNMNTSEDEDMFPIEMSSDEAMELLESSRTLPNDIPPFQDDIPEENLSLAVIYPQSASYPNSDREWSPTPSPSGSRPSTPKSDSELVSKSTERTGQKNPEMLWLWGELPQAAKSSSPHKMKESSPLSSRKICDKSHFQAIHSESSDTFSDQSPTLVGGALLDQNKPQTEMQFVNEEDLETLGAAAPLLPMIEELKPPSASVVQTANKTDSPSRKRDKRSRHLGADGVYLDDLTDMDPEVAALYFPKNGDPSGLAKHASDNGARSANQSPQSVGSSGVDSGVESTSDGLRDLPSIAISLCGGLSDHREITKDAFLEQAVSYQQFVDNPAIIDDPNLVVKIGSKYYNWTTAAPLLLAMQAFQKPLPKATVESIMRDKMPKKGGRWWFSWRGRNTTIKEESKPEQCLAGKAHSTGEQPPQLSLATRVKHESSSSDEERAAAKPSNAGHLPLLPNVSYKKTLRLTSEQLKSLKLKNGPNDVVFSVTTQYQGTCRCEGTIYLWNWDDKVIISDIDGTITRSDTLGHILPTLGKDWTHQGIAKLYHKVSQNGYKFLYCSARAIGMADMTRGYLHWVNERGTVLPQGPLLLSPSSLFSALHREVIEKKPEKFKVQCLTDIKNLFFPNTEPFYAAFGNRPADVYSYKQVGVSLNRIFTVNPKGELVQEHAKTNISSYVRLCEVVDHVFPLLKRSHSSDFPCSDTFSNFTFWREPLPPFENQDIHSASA
UniProt Q99661, sequence (Q99661 whole entry, looked up): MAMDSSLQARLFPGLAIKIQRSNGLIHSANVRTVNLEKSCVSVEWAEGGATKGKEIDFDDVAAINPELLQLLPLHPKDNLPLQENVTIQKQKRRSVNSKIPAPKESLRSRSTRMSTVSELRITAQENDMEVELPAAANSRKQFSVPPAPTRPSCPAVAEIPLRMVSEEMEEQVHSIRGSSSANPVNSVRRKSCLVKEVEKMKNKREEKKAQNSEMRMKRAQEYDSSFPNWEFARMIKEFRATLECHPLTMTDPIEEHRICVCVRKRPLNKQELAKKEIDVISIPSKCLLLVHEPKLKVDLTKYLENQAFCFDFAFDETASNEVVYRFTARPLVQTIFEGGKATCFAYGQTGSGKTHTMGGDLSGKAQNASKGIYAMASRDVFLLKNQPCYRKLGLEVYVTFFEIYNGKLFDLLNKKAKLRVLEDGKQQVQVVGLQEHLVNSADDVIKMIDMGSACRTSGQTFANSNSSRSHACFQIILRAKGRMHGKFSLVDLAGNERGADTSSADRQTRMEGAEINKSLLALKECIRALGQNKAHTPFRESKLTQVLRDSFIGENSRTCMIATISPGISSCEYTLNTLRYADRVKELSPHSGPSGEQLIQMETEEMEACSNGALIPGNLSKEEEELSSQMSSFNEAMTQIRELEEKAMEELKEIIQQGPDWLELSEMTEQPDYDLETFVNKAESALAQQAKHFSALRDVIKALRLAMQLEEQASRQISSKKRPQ
UniProt P36507, sequence (P36507 whole entry, looked up): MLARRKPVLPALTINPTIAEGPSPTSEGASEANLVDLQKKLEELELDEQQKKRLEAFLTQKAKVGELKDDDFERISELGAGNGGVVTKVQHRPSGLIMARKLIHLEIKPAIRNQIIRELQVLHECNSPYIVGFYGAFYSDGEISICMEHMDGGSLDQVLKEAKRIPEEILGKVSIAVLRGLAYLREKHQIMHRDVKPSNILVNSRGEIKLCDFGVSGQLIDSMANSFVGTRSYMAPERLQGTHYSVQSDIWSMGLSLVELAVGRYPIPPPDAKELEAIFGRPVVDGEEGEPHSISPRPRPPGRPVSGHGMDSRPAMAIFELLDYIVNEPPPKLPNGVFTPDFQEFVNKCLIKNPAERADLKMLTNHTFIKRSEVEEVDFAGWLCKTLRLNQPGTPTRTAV
UniProt P14174, sequence (P14174 whole entry, looked up): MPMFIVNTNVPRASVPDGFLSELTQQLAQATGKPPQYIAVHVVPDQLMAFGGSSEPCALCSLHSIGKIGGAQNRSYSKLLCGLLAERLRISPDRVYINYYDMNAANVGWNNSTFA

Compound in this test: Cn1cc(-c2ccc3nnc(C(F)(F)c4ccc5ncccc5c4)n3n2)cn1
Briefly: log2 fold change, soluble protein after heating vs DMSO (PISA); higher = thermal stabilisation; K562 cells, 10 uM, 30 min; active = over 0.2 and 3.5 SD of the protein, either way, in both replicates (recomputed). Put shortly: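 Soluble protein was defined as the supernatant after 21,000xg for 90 min. It came from K562 cells at 2×10^6 cells/mL given 10 μM compound for 30 min, heated in aliquots for 3 min across 48°C-58°C, pooled, and extracted in PBS with 0.5% NP-40 at 4°C, and was quantified by TMTpro 16plex LC-MS/MS with equalised channel sums. Thermal stability against control samples, from duplicates, is reported as log2 fold change.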
With MIEF1 (UniProt Q9NQG6), the log2 fold change was 0.064.

For the target LDAH isoform 2 (UniProt Q9H6V9), the log2 fold change was -0.025. For MAPKAPK2 (UniProt P49137) the value was -0.022; for LIAS (UniProt O43766), 0.059; for MFSD5 isoform 2 (UniProt Q6N075), 0.009. The value for LARP4B (UniProt Q92615) was -0.031; that for LAMP2 (UniProt P13473) was 0.035. The value for MAGEC2 (UniProt Q9UBF1) was -0.07; that for IGFBP4 (UniProt P22692) was -0.102; that for ILF3 isoform 7 (UniProt Q12906) was -0.089. With LTV1 (UniProt Q96GA3), the log2 fold change is -0.09. In the case of MICU2 (UniProt Q8IYU8), the log2 fold change is -0.05.

For MCUR1 (UniProt Q96AQ8), the log2 fold change is -0.091. For KDM1A isoform 2 (UniProt O60341) the value was -0.011. With LEMD2 (UniProt Q8NC56), the log2 fold change is 0.008.

For the target LRRFIP1 (UniProt Q32MZ4), the log2 fold change is 0.013. Consider LPIN1 isoform 7 (UniProt Q14693), for which the log2 fold change is -0.058. The value for MFN1 (UniProt Q8IWA4) was -0.019; that for KIF1B isoform 4 (UniProt O60333) was 0.033; that for MFGE8 (UniProt Q08431) was -0.029. The value for MCCC2 (UniProt Q9HCC0) was 0.028. For MICU1 isoform 3 (UniProt Q9BPX6) the value was -0.055.

For the target LARP1 (UniProt Q6PKG0), the log2 fold change was -0.043. For the target MEPCE (UniProt Q7L2J0), the log2 fold change is 0.061. The value for MAD2L1 (UniProt Q13257) was 0.009.

With KCTD2 (UniProt Q14681), the log2 fold change was -0.015. LYPLA2 (UniProt O95372): the log2 fold change is 0.298. On to INPP5B (UniProt P32019), for which the log2 fold change is -0.032. For IPO11 isoform 2 (UniProt Q9UI26) the value was -0.029. For MARCKS (UniProt P29966) the value was 0.034; for KIF2C (UniProt Q99661), 0.039. As for LPCAT3 (UniProt Q6P1A2), the log2 fold change is -0.015. The value for KTN1 (UniProt Q86UP2) was -0.03; that for MIF (UniProt P14174) was 0.076; that for LUC7L3 (UniProt O95232) was -0.019. The value for LUC7L (UniProt Q9NQ29) was -0.054; that for KPNA1 (UniProt P52294) was -0.008.

Turning to KSR1 (UniProt Q8IVT5), the log2 fold change is -0.129. For MAP2K2 (UniProt P36507), the log2 fold change was 0.098.

The values are drawn from the supplement of paper PMC10849652.
